NOD2 RIPK2 PPI: NOD2-RIPK2 protein interaction inhibition; inhibition, % at 4.98 µM; CHO BLA complementation NOD2-RIPK2, CCF4 ratio; AID 624267; O43353; 0.38% of 360,000 active; in the data active = inhibition above about 21%;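 note: 0% = vehicle only and 100% = reference blocker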
GRK2 aptamer HTS: human GRK2 inhibition via aptamer displacement; P25098; bead flow cytometry, FAM-aptamer displacement from GRK2; inhibition of aptamer binding, % at 10 µM; 0.59% of 330,000 active; AID 488847;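 active = inhibition of aptamer binding above 40%, roughly 3 SD of noise, on plates passing a quality check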;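 note: median bead fluorescence of bound FAM aptamer so fluorescent compounds give negative values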
Target sequence (P25098 whole entry, looked up): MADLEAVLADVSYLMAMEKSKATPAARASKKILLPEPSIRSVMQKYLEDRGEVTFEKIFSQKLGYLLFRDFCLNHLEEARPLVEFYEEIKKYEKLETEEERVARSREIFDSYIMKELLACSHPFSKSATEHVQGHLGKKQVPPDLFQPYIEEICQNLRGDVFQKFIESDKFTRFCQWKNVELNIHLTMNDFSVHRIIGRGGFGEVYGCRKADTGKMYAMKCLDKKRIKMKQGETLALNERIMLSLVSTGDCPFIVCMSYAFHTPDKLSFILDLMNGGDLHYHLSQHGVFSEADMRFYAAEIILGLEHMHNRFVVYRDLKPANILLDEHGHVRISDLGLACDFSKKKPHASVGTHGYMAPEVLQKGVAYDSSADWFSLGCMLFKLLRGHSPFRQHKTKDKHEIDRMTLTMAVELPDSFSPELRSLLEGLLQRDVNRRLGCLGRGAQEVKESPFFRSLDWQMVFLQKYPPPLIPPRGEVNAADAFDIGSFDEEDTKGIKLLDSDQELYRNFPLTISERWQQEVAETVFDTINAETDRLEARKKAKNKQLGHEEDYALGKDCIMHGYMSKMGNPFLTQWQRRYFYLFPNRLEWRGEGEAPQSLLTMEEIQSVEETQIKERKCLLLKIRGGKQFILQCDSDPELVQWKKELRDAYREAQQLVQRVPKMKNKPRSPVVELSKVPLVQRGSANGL
TLR9-MyD88 block: TLR9-MyD88 interaction inhibition. AID 504734. Q9NR96+Q99836. inhibition, % at 4.98 µM. 0.21% of 340,000 active. CHO BLA complementation TLR9-MyD88, CCF4 FRET ratio;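 active = inhibition above the mean over all tested compounds plus 3 SD, cut at about 21% in these data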;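 note: 0% = DMSO only wells and 100% = clavulanate BLA inhibitor control wells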
TLR4 MyD88 comp: blocks binding of human TLR4 to MyD88; 0.18% of 200,000 active; HeLa CL3-4 TLR4/MyD88 BLA complementation, FRET ratio; AID 861; inhibition, % at 8.4 µM; O00206+Q99836; in the data active = inhibition above about 25%;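 note: 0% = vehicle and 100% = reference inhibitor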
TMEM16A inh: inhibitors of mouse TMEM16A calcium-activated chloride channel; AID 588511; HEK293 TMEM16A/YFP iodide influx fluorescence, ionomycin; normalized B-score (activity score, 25-100; higher = stronger inhibition) at 10 µM; 1.2% of 310,000 active; Q8BHY3;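 active = ratio plate-corrected score three or more library SD toward inhibition, starting fluorescence score within five deviations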;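 note: score derived from kinetic fluorescence span divided by baseline fluorescence per well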
TMEM16A act: activates or potentiates the mouse TMEM16A chloride channel; Q8BHY3; HEK293 TMEM16A/YFP-H148Q/I152L, iodide quench fluorescence; active compounds read low; B-score at 10 µM; 0.3% of 340,000 active; AID 623877;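 active = fluorescence-ratio B-score plate-corrected deviation score at least 3 library SD below zero, with starting fluorescence score within 5 deviations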;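 note: channel opened by trigger with iodide after compound preincubation; score built on the fluorescence ratio of max minus min over baseline; more negative score means more quench and so TMEM16A activation or potentiation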
GRK2 inh confirm: human GRK2 inhibition confirmation, cherry pick 1 | shares compounds with GRK2 aptamer HTS | bead-bound GRK2, FAM-aptamer displacement, flow cytometry | 4% of 2,000 active | aptamer displacement, % at 10 µM;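 active = aptamer displacement above 40%, near three times the noise of non-fluorescent compounds, on plates passing quality checks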;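 note: negative values mostly reflect intrinsic compound fluorescence rather than true enhancement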
Aptamer quench 1: quenches fluorescent RNA aptamer, GRK2 hit artifact | 110 tested, under 10 active | fluorescence change (kMESF span), kMESF (test concentration not listed) | Fluorescent RNA aptamer beads, quenching, flow cytometry; active compounds read high | shares compounds with GRK2 aptamer HTS | AID 504521;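 active = compounds whose bead fluorescence drops by more than 37 kMESF across the dose range, marking them as dye quenchers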
FAM quench CP1: aptamer fluorescence quenching in GRK2 counter-screen | shares compounds with GRK2 aptamer HTS | AID 504580 | 2,000 tested, under 10 active | Carboxyfluorescein RNA aptamer on beads, flow cytometry quenching; active compounds read low | fluorescence response (% of DMSO), % at 10 µM;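 active = compounds that quench the bead-bound fluorescent RNA probe, cutting fluorescence to under half of the solvent control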;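 note: counterscreen run without GRK2 so only probe quenching by compound is measured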
GRK2 CP2: human GRK2 inhibition confirmation, cherry pick 2. bead-bound GRK2, FAM-aptamer displacement, flow cytometry. 360 tested, under 10 active. AID 504782. inhibition of aptamer binding, % at 10 µM. shares compounds with GRK2 aptamer HTS;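 active = inhibition of aptamer binding above 40%, about triple the noise seen with nonglowing compounds, on plates passing quality control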;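 note: negative values mostly come from compounds that fluoresce themselves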
FAM quench SP: quenches fluorescent RNA aptamer, GRK2 hit artifact; shares compounds with GRK2 aptamer HTS; carboxyfluorescein RNA aptamer beads, flow cytometry quenching; active compounds read low; fluorescence response vs DMSO, % at 10 µM; 360 tested, under 10 active;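 active = response vs DMSO under 50%, meaning signal dropped by over half, treated as fluorescence quencher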;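 note: labelled aptamer on streptavidin beads without GRK2 as a quench counter-screen; 100% = bead fluorescence of DMSO wells and lower means quenching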
TLR9-MyD88 conf: confirmation of human TLR9-MyD88 binding inhibitors; shares compounds with TLR9-MyD88 block; CHO TLR9/MyD88 BLA complementation, CCF4 FRET ratio; inhibition, % at 4.98 µM; 51% of 680 active; AID 540250;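 active = mean inhibition across three repeats above about 21% taken from the earlier screen, limit read from the data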;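 note: blue over green emission ratio reports constitutive TLR9 MyD88 association via BLA complementation; 0% = DMSO vehicle wells and 100% = clavulanate BLA inhibitor wells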
BLA counter-1: beta-lactamase reporter inhibition, counter-screen artifact; shares compounds with TLR9-MyD88 block; inhibition, % at 4.98 µM; 7% of 680 active; CHO-BLA cells, CCF4 FRET ratio, BLA reporter;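 active = mean inhibition above a 50% cutoff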;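 note: counterscreen of TLR9-MyD88 hits on CMV-driven BLA in CHO-K1 cells; 0% = DMSO alone and 100% = clavulanate blocking BLA; higher means less blue over green ratio so more BLA blockade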
TLR9 CHO cytotox: CHO cell toxicity counter-screen for TLR9-MyD88 inhibitors. shares compounds with TLR9-MyD88 block. TLR9-MyD88 CHO cells cytotoxicity, luminescence. inhibition, % at 4.98 µM. 39% of 680 active. AID 588336; in the data active = inhibition above about 11%
TMEM16A reconf: re-confirmation of mouse TMEM16A chloride channel inhibitors | shares compounds with TMEM16A inh | HEK293 TMEM16A/YFP-H148Q, iodide quench fluorescence; ionomycin added to raise cell calcium | inhibition, % at 10 µM | 39% of 2,300 active;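 active = mean duplicate percent inhibition, scaled so buffer wells are 0 and the reference blocker 100, over three buffer SD above buffer mean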
TMEM16A Ca cntr: alters calcium mobilization in TMEM16A HEK293 cells, counter-screen; shares compounds with TMEM16A inh; TMEM16A/YFP HEK293, Fluo4 calcium mobilization; calcium response (% of ionomycin), % at 10 µM; 2% of 2,300 active;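 active = duplicate-averaged calcium signal over 20% of the ionomycin maximum, relative to buffer baseline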;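 note: each well's signal is peak minus trough fluorescence divided by its pre-addition baseline; 0% = buffer wells and 100% = ionomycin wells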
Parental YFP cnt: acts in parental YFP-HEK293 cells lacking TMEM16A, counter-screen; iodide YFP quench, ionomycin; 2,300 tested, under 10 active; YFP ratio F(max-min)/F0 at 10 µM; shares compounds with TMEM16A inh;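 active = yellow fluorescent protein signal ratio exceeding the buffer control mean by over 5 SD of those controls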;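 note: ratio is mean of duplicate wells from kinetic YFP trace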
ClC-1 inh: rat ClC-1 inhibition, TMEM16A specificity screen. shares compounds with TMEM16A inh. CHO ClC-1-YFP, iodide influx fluorescence quench; iodide control reads 0, buffer control 100. ratio percent, % at 10 µM. 2,300 tested, under 10 active;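 active = duplicate-mean ratio percent above the mean of iodide-only control wells, which defines zero, plus 5 of their SD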;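 note: higher percent means stronger block of ClC-1 iodide influx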
NOD2-RIPK2 conf: confirmation of human NOD2-RIPK2 interaction inhibitors. shares compounds with NOD2 RIPK2 PPI. CHO cells, NOD2-RIPK2 BLA complementation, CCF4 FRET. inhibition, % at 4.98 µM. 70% of 1,200 active;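 active = mean inhibition across replicates above a set limit taken from the earlier primary screen, cut at about 21% in these data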;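 note: 0% = DMSO-only wells and the high end = clavulanate BLA-blocked wells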
BLA counter-2: hits BLA reporter in NOD2-RIPK2 inhibitor counterscreen. 57% of 1,200 active. CHO BLA reporter, CCF4 FRET ratio. inhibition, % at 4.98 µM. shares compounds with NOD2 RIPK2 PPI;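 active = mean inhibition above the low-control mean inhibition plus three low-control SD, cut at about 11% in these data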;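 note: 0% = DMSO only wells and 100% = clavulanate high control wells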
* marks the source's active call; other numbers are inactive results; i = inactive; . = no result given. Rows were chosen to be rich in hits. Some 2.2% of all compounds tested hit in one or more screens of this group.

SMILES	NOD2 RIPK2 PPI	GRK2 aptamer HTS	TLR9-MyD88 block	TLR4 MyD88 comp	TMEM16A inh	TMEM16A act	TLR9-MyD88 conf	BLA counter-1	TLR9 CHO cytotox	others
CCCOc1ccccc1N1C(=O)CC(N(O)c2ccccc2)C1=O (centres undefined)	6	49*	7	20	i	i	.	.	.	GRK2 inh confirm=1;FAM quench CP1=124
O=C(CN1C(=O)/C(=C/c2ccccc2)SC1=S)NC1CCS(=O)(=O)C1 (centres undefined)	-18	1	21*	.	i	i	3	2	2
COc1cccc(CNCc2ccco2)c1O	-9	.	10	.	.	i	.	.	.
COc1cc(/C=C/C(=O)OCC(=O)Nc2ccc3[nH]c(=O)[nH]c3c2)ccc1OC(F)F	-10	.	23*	.	.	.	7	3	7
Cc1ccc(CNC(=O)CC(C)S(=O)(=O)c2ccc3c(c2)NC(=O)C(C)S3)cc1 (centres undefined)	4	3	6	.	25*	i	.	.	.	GRK2 CP2=1;FAM quench SP=100;TMEM16A reconf=22%*;TMEM16A Ca cntr=i;Parental YFP cnt=-0.95;ClC-1 inh=-8
COc1cccc(CC2(CO)CCCN(Cc3cn[nH]c3-c3ccc(F)cc3)C2)c1 (centres undefined)	2	0	-9	-7	i	i	.	.	.	GRK2 inh confirm=-3;FAM quench CP1=104
Cc1ccc(-c2nc3cnccn3c2Nc2c(C)cccc2C)o1	49*	2	29*	17	i	i	14	18	9	NOD2-RIPK2 conf=36*;BLA counter-2=41*
COc1ccc(C(=O)/C=C/c2ccc(O)cc2)c(O)c1CC=C(C)C	3	2	5	-6	i	i	.	.	.
CS(=O)(=O)c1ccc(NCCc2ccccn2)c([N+](=O)[O-])c1	2	60*	-3	.	i	i	.	.	.	GRK2 inh confirm=-2;FAM quench CP1=97
O=C(CCN1CCOCC1)N1CCc2c([nH]c3ccccc23)C1c1cccc(Cl)c1 (centres undefined)	-14	0	2	1	i	i	.	.	.	GRK2 inh confirm=1;FAM quench CP1=93
Cc1n[nH]c(C)c1N1C(=O)c2cccc3c(N4CCCCCC4)ccc(c23)C1=O	38*	0	27*	17	i	i	16	18	6	NOD2-RIPK2 conf=32*;BLA counter-2=42*
CC(=O)N1CCN=C1SCc1cccc(F)c1	3	0	7	.	i	i	.	.	.
CN1CCN(c2ccc(-c3cccc(NC(=O)COc4ccc(Cl)cc4)c3)nn2)CC1	3	0	-3	.	i	i	.	.	.	GRK2 inh confirm=-13;FAM quench CP1=100
O=C(NC1CC1)c1cccc2c1C(=O)c1ccc(N3CCC(Cc4ccccc4)CC3)cc1S2(=O)=O	34*	73*	32*	.	.	i	21	25	2	GRK2 CP2=-20;FAM quench SP=101;NOD2-RIPK2 conf=45*;BLA counter-2=50*
CC(=O)c1ccccc1OCCOc1ccccc1C(C)=O	12	0	-5	.	i	i	.	.	.
O=S(=O)(c1ccccc1C(F)(F)F)N1CCN(CC(O)COc2ccccc2F)CC1 (centres undefined)	7	2	3	.	i	i	.	.	.
Oc1ccc2nnc3c(Br)cnn3c2c1	44*	2	32*	.	i	i	27*	31	6	TMEM16A reconf=i;TMEM16A Ca cntr=i;Parental YFP cnt=-0.94;ClC-1 inh=-6;NOD2-RIPK2 conf=60*;BLA counter-2=58*
CC1CCc2nc3sc4c(c3c(N)c2C1)CCCC4 (centres undefined)	6	0	2	9	i	i	.	.	.
CCOC(=O)C(C)N1C(=O)S/C(=C\c2ccc(-c3ccccc3C(=O)O)o2)C1=O (centres undefined)	23*	84*	-1	.	i	i	.	.	.	GRK2 inh confirm=71*;Aptamer quench 1=-278;FAM quench CP1=103;NOD2-RIPK2 conf=12;BLA counter-2=21*
O=C(Oc1ccc(Cl)c2ccccc12)N1CCCCC1	-4	99*	-7	-18	25*	i	.	.	.	GRK2 inh confirm=1;FAM quench CP1=102;TMEM16A reconf=i;TMEM16A Ca cntr=i;Parental YFP cnt=-0.88;ClC-1 inh=-12
CCOC(=O)c1c(NC(=O)CSc2nc3ccccc3o2)sc(C(C)=O)c1C	-1	51*	6	-19	100*	i	.	.	.	GRK2 inh confirm=5;FAM quench CP1=95;TMEM16A reconf=22%*;TMEM16A Ca cntr=i;Parental YFP cnt=-1.1;ClC-1 inh=-3
CCCN(CCC)C(=O)CSc1nc2n[nH]c(C)c2c(=N)n1-c1ccc(OCC)cc1	2	5	6	1	i	i	.	.	.

Source: PubChem (several laboratories)
